Compounds with a hit are over-represented: about 2.4% of the library has one in this group of screens.
p97 inhibitor: inhibitors of human p97 ATPase, primary screen, biochemical; Transitional endoplasmic reticulum ATPase (Homo sapiens), P55072; recombinant p97 ATPase, Kinase-Glo ATP luminescence, 3 h; inhibition, % at 8 µM; hit rate 0.42% among 220,000; AID 1481, 2009; in the data active means inhibition above about 15%
Arbovirus anti: antivirals against arbovirus infection, primary screen, cell-based, full library, 10K replicate subset. arbovirus infection cell-based antiviral screen. inhibition, % at 10 µM. hit rate 0.37% among 200,000. AID 1251, 2008; in the data active means inhibition above about 30%
EP2 antag: human EP2 receptor antagonists, primary screen, TR-FRET cAMP, C6 glioma cells; Prostaglandin E2 receptor EP2 subtype (Homo sapiens), P43116; C6 glioma cells expressing human EP2; cells stimulated with saturating PGE2; inhibition, % at 25 µM; hit rate 0.52% among 260,000; AID 1422, 2008;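 active means percent inhibition above 40 after rounding to a whole number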;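 further: rat C6 glioma host cells with rolipram phosphodiesterase inhibitor present; the protocol text gives 20 µM as final concentration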
Target sequence (P43116 whole entry, looked up): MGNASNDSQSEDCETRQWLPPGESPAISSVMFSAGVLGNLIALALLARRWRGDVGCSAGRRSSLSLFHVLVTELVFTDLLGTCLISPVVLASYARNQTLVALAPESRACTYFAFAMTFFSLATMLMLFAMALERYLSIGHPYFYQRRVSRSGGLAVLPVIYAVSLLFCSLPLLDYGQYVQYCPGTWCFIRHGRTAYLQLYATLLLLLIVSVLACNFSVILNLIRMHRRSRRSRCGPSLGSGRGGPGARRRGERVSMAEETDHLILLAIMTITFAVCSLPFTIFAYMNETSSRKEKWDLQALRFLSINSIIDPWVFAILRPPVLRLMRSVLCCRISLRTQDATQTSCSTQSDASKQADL
Hck Nef HTS: inhibitors of Nef-activated human Hck kinase, primary screen, biochemical, Z-Lyte FRET, 384-well, Hck-YEEI | Tyrosine-protein kinase HCK (Homo sapiens), P08631 | Recombinant Hck-YEEI plus Nef, Z-Lyte FRET kinase assay | inhibition, % at 20 µM | hit rate 0.68% among 220,000;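 active means Hck-Nef kinase inhibition above about 50%, limit read from the data; inactive means inhibition below that limit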
EP2 mod: EP2 receptor modulators, cAMP readout, primary screen, cell-based, HTRF cAMP, PGE2 stimulation; EP2-expressing cells, cAMP HTRF FRET, PGE2 co-stimulation; Prostaglandin E2 receptor EP2 subtype (Homo sapiens), P43116; hit rate 0.83% among 260,000; induction, % at 25 µM;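 active means compounds whose cAMP rise, as percent of the full-agonist control response, exceeds 60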;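 further: rat C6 glioma line stably carrying human EP2 under a CMV promoter; the protocol text gives 20 µM as final concentration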
A number is an active result; i = inactive; nt = not tested or not shown; + = active, no number.

SMILES	p97 inhibitor	Arbovirus anti	EP2 antag	Hck Nef HTS	EP2 mod
N#Cc1c(NC(=O)CSc2nnc(-c3ccccc3)o2)sc2c1CCCC2	i	32	i	i	i
CCNC(=O)c1cc2c(=O)n3cccc(C)c3nc2n(Cc2ccc(C)cc2)c1=N	i	i	i	70.7	i
COc1ccc(N2CC(C(=O)OCC(=O)Nc3c(C)cccc3C)CC2=O)cc1 (stereo unspecified)	nt	nt	i	nt	i
Cc1ccc(Cl)cc1NC(=O)CSc1nc2ccccc2c(=O)n1C	nt	nt	i	nt	i
CCN(CC)Cc1c(O)ccc2c(C)c(CC(=O)OC)c(=O)oc12	i	i	i	73	i
CCCC(c1nnnn1C1CCCCC1)N(Cc1ccco1)Cc1cc2c(C)cc(C)cc2[nH]c1=O (stereo unspecified)	nt	nt	i	nt	69.0
C=CCNC(=O)c1cc2c(=O)n3cccc(C)c3nc2n(C(C)C)c1=N	nt	nt	i	nt	i
Cn1c(CO)nc2ccccc21	nt	nt	i	nt	i
O=C(/C=C/c1ccco1)Nc1sc2c(c1C(=O)O)CCC2	i	73	i	i	i
Cc1cccc(NC(=O)CN2C(=O)N/C(=C\c3ccc(-c4cccc(C(=O)O)c4)o3)C2=O)c1	i	nt	i	80	i
CC1(C)CC(=O)C2=C(C1)C(c1ccc(O)cc1)Nc1ccc3ccccc3c12 (stereo unspecified)	nt	nt	i	nt	i
CCOc1ccc(-n2c(=S)sc3c(=O)[nH]c(SCC(=O)C(C)(C)C)nc32)cc1	i	33	i	i	i
Clc1ccc(CN(Cc2ccc(Cl)cc2)c2nn[nH]n2)cc1	i	38	i	i	i
O=C1C(c2c(O)[nH]c3ccccc23)=Nc2ccccc21	i	i	i	nt	nt
CC(C)[C@H]1CN(Cc2ccco2)CCN1C(=O)Cn1cnc2ccccc2c1=O	nt	nt	nt	nt	i
O=S(=O)(O)c1ccc(N=Nc2ccc3c(S(=O)(=O)O)cccc3c2O)c2ccccc12	nt	nt	56	nt	i
COc1ccc(S(=O)(=O)N2CCCC(C(=O)NCc3ccccc3Cl)C2)cc1 (stereo unspecified)	nt	nt	i	nt	i
O=C(O)CSc1ccc(-c2nc3ccccc3[nH]2)cn1	nt	nt	i	nt	i
CSC(SC)=C(C#N)C(=O)c1ccccc1	i	nt	48.2	i	i
CC1Oc2ccc(S(=O)(=O)NCc3ccccn3)cc2NC1=O (stereo unspecified)	nt	nt	i	nt	i
Cc1noc(C)c1COC(=O)COc1cccc2c1OC(C)(C)C2	i	i	i	i	65
Cc1cc(C)c2[nH]c(=O)c(C(c3nnnn3C(C)(C)C)N3CCN(c4cccc(C)c4C)CC3)cc2c1 (stereo unspecified)	nt	nt	i	nt	i
Cc1ccc(NN2C(=O)C=C(c3ccccc3)C2=O)cc1	i	i	48	i	i
COCCn1c(SCC(=O)Nc2ccccc2C)nnc1-c1ccoc1C	nt	nt	i	nt	i
CCCC(c1nnnn1C(C)(C)CC)N(Cc1cc2c(C)cc(C)cc2[nH]c1=O)C1CCCCC1 (stereo unspecified)	nt	nt	i	nt	i
SMILES	p97 inhibitor	Arbovirus anti	EP2 antag	Hck Nef HTS	EP2 mod
CC(C)(C)C(=O)N1CCCc2cc(C(O)CN3CCN(c4ccccn4)CC3)ccc21 (stereo unspecified)	nt	nt	i	nt	i
O=c1c2ccccc2nc(-c2ccc(Br)cc2)n1Cc1ccccc1	i	i	i	i	62.7
CNc1cccc2c1C(=O)c1ccccc1C2=O	i	i	i	i	i
Cc1cccc(-c2n[nH]c(=S)o2)c1	nt	nt	41	nt	i
COc1ccccc1N1CCN(S(=O)(=O)c2ccccc2)CC1	i	i	i	i	i
CCOc1cccc(C(=O)Nc2ccc(N3CCN(C(C)=O)CC3)cc2)c1	nt	nt	i	nt	i
COc1ccc(-c2csc(Nc3ncccc3C)n2)cc1OC	i	41	i	i	i
COc1ccc(C(=O)c2cc3ccc(O)cc3oc2=O)cc1	i	i	i	i	i
CCOC(=O)Cn1c(S(=O)(=O)Cc2ccc(F)cc2)nc(-c2ccccc2)c1-c1ccccc1	i	i	i	i	i
O=C(NCc1ccco1)c1cc2ccc(O)cc2oc1=O	i	i	i	+	i
CCOc1ccc(-n2c(SCC(=O)N(CC)CC)nc3ccccc3c2=O)cc1	nt	nt	i	nt	i
Clc1ccc2[nH]c3c(N4CCC5(CC4)OCCO5)ncnc3c2c1	i	i	45.7	i	i

Screens: PubChem BioAssay, several laboratories
